Test results: PubChem BioAssay (EPA / NIEHS)
Records with an inconclusive call do not appear. The source made the active and inactive calls. How the source made its calls: active means hit-call score of the fitted dose curve at least 0.9, where 1 is the maximum; inconclusive means response in the unintended direction; inactive means score below 0.9.

Columns and labels:
[1] = molecular target: human Adrenergic, Beta 1 Receptor (Adrb1), ADRB1 (gene 153) (UniProt P08588); assay: NVS_GPCR_hAdrb1: NovaScreen (NVS) G Protein-Coupled Receptor Assay for human Adrenergic, Beta 1 Receptor (Adrb1) (AID 2283258)
Sequence of human Adrenergic, Beta 1 Receptor (Adrb1), ADRB1 (gene 153) (P08588 whole entry, looked up): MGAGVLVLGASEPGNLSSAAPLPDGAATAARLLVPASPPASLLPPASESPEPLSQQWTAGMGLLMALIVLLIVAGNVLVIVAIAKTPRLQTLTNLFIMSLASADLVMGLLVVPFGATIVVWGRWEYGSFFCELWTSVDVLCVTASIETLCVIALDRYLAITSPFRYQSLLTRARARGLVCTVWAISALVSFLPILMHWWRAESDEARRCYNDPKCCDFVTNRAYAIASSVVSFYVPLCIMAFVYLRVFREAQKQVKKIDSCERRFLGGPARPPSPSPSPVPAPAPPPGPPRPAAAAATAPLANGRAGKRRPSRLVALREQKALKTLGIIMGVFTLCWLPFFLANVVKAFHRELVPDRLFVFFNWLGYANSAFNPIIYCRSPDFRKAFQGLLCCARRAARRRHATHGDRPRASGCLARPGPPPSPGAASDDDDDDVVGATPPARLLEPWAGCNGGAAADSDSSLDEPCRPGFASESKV
Method in brief: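 Cell-free radioligand displacement on receptor from human neuroepithelioma cells; 2 h after dosing, filter-based scintillation counting. Primary screen in duplicate at 25 uM, actives retested in concentration series; loss of signal vs DMSO baseline.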

[2] = molecular target: human Adrenergic, Alpha 2c Receptor (Adra2C), ADRA2C (gene 152) (UniProt P18825); assay: NVS_GPCR_hAdra2C: NovaScreen (NVS) G Protein-Coupled Receptor Assay for human Adrenergic, Alpha 2c Receptor (Adra2C) (AID 2283259)
Sequence of human Adrenergic, Alpha 2c Receptor (Adra2C), ADRA2C (gene 152) (P18825 whole entry, looked up): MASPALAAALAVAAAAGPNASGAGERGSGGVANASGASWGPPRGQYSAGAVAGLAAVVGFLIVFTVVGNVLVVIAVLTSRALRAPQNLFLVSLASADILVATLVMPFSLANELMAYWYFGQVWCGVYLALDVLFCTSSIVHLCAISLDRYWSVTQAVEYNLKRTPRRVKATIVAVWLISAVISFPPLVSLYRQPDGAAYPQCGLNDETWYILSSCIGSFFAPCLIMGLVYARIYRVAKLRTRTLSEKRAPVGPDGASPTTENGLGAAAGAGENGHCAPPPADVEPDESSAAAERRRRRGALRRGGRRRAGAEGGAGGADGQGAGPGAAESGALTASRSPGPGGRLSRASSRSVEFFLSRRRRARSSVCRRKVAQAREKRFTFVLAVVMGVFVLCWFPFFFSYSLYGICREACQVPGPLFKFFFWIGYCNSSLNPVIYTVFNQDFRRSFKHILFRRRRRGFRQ
Procedure: NVS_GPCR_hAdra2C is a biochemical, single-readout assay that uses extracted gene-proteins from SF9 in a cell-free assay. Measurements were taken 1 hour after chemical dosing in a 96-well plate.NVS_GPCR_hAdra2C is one of one assay component(s) measured or calculated from the NVS_GPCR_hAdra2C assay. It is designed to make measurements of radioligand binding, a form of binding reporter, as detected with scintillation counting signals by Filter-based radiodetection technology.Data from the assay component NVS_GPCR_hAdra2C was analyzed into 1 assay endpoint. This assay endpoint, NVS_GPCR_hAdra2C, was analyzed in the positive analysis fitting direction relative to DMSO as the negative control and baseline of activity. […] Furthermore, this assay endpoint can be referred to as a primary readout, because the performed assay has only produced 1 assay endpoint. […]
Binding assays used specific radioligands (tritiated, iodinated) with non-radioactive competitive displacement ligands in agonist or antagonist protocols (as indicated) and various reference compounds and inhibitors to titrate specific binding to receptors and transporters. Most enzyme assays (CYPs, kinases, phosphatases, proteases, HDACs) used recombinant protein and specific substrates (fluorescence mostly, some colorimetric and radioactive) and inhibitors, followed by a biochemical separation of substrate and product. […]

[3] = molecular target: human Dopamine Receptor D4.4 (DRD4.4), DRD4 (gene 1815) (UniProt P21917); assay: NVS_GPCR_hDRD4.4: NovaScreen (NVS) G Protein-Coupled Receptor Assay for human Dopamine Receptor D4.4 (DRD4.4) (AID 2283264)
Sequence of human Dopamine Receptor D4.4 (DRD4.4), DRD4 (gene 1815) (P21917 whole entry, looked up): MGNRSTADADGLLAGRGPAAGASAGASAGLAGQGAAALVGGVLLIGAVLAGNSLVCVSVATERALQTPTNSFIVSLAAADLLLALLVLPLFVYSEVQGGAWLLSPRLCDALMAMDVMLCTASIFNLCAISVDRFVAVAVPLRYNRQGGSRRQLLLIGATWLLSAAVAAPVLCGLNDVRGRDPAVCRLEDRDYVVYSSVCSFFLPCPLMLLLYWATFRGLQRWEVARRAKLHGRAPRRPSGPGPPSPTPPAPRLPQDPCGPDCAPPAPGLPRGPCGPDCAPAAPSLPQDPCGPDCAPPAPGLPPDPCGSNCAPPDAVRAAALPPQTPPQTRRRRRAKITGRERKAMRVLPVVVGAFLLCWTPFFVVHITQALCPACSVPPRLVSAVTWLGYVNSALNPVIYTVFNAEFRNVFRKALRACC
Method in brief: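 Radioligand displacement on human DRD4.4 from CHO-derived membranes, 1 hour incubation, bound counts read by filtration and scintillation. Primary screen in duplicate at 25 uM; actives followed up in concentration series.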

[4] = molecular target: human Dopamine Receptor D2 (DRD2), DRD2 (gene 1813) (UniProt P14416); assay: NVS_GPCR_hDRD2s: NovaScreen (NVS) G Protein-Coupled Receptor Assay for human Dopamine Receptor D2 (DRD2) (AID 2283266)
Sequence of human Dopamine Receptor D2 (DRD2), DRD2 (gene 1813) (P14416 whole entry, looked up): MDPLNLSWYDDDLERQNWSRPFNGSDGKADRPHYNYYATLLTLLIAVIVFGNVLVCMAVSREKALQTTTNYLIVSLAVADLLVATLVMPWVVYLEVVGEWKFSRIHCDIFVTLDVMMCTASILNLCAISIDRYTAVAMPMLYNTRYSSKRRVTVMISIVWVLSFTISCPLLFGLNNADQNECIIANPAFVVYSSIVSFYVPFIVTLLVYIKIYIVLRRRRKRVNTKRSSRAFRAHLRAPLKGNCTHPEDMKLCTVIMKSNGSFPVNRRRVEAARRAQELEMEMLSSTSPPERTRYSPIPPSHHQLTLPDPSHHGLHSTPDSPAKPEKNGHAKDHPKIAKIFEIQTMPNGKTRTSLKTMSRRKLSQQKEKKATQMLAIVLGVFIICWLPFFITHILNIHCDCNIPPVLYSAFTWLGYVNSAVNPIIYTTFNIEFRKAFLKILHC
Method in brief: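 Radioligand displacement used human DRD2 membranes extracted from CHO cells and was read by filter-based scintillation counting after 1.5 hours. Primary screening was in duplicate at 25 uM. Loss of signal versus DMSO was fitted, with concentration series in follow-up.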

[5] = molecular target: human Histamine 1 Receptor (H1), HRH1 (gene 3269) (UniProt P35367); assay: NVS_GPCR_hH1: NovaScreen (NVS) G Protein-Coupled Receptor Assay for human Histamine 1 Receptor (H1) (AID 2283268)
Sequence of human Histamine 1 Receptor (H1), HRH1 (gene 3269) (P35367 whole entry, looked up): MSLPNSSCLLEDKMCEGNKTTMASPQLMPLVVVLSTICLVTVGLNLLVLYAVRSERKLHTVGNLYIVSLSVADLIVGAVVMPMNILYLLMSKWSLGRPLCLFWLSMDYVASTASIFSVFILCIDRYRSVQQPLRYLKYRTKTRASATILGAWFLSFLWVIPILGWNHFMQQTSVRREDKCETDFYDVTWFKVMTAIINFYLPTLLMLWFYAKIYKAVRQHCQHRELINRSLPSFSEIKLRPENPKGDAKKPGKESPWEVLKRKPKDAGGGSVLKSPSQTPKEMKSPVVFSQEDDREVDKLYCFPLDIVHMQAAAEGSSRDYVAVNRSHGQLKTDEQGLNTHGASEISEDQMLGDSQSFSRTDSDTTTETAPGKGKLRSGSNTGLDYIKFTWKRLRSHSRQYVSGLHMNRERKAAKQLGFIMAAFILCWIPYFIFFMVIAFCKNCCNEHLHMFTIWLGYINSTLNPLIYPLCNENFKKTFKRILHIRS
Method in brief: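 Cell-free radioligand displacement at human H1 receptor, 1 h, filter scintillation counting; primary screen 25 uM in duplicate, hits in concentration series; loss of binding fitted vs DMSO.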

[6] = molecular target: Muscarinic acetylcholine receptor M3 (Homo sapiens) (UniProt P20309); assay: NVS_GPCR_hM3: NovaScreen (NVS) G Protein-Coupled Receptor Assay for human Muscarinic, M3 Receptor (AID 2283272)
Sequence of Muscarinic acetylcholine receptor M3 (Homo sapiens) (P20309 whole entry, looked up): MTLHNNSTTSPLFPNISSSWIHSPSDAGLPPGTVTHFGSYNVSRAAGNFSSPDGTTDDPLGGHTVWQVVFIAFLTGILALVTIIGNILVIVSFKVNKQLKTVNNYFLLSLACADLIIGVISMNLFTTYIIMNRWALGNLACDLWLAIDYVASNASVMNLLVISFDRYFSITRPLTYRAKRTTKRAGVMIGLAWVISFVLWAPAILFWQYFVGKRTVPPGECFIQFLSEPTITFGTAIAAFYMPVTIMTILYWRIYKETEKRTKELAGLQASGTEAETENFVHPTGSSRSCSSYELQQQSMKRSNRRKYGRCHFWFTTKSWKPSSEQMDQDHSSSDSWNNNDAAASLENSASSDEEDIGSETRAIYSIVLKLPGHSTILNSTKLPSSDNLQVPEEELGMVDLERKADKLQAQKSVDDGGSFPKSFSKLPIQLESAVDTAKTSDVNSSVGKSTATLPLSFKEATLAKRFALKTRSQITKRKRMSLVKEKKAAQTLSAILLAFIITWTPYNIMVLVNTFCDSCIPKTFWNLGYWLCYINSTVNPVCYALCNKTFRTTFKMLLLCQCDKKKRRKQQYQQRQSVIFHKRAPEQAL
Method in brief: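 Radioligand displacement binding on human M3 receptor in CHO-derived membranes, 1 h incubation, filter-based scintillation counting. Primary screen in duplicate at 25 uM; actives followed up in concentration series; loss of signal versus DMSO.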

[7] = molecular target: Muscarinic acetylcholine receptor M5 (Homo sapiens) (UniProt P08912); assay: NVS_GPCR_hM5: NovaScreen (NVS) G Protein-Coupled Receptor Assay for human Muscarinic, M5 Receptor (AID 2283275)
Sequence of Muscarinic acetylcholine receptor M5 (Homo sapiens) (P08912 whole entry, looked up): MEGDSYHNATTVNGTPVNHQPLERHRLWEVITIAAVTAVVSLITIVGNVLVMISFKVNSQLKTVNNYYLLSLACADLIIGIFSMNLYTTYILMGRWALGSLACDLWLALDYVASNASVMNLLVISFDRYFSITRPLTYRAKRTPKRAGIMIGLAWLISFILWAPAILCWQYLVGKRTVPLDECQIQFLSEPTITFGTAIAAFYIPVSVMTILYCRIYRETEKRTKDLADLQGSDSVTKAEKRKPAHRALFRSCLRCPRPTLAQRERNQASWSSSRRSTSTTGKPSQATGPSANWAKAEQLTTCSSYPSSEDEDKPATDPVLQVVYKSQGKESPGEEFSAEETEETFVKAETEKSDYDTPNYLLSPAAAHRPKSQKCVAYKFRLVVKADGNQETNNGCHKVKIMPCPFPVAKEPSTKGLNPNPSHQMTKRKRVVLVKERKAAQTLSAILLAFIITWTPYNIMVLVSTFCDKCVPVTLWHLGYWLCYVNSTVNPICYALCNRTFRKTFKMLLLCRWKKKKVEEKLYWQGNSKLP
Method in brief: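 Radioligand displacement on CHO-derived membrane preparations, 1 h, filter-based scintillation counting. Single-concentration duplicate screen at 25 uM; hits (e.g. 30% inhibition) retested in singleton concentration-response up to 50 uM. Loss of binding fitted versus DMSO.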

[8] = molecular target: human Adrenergic, Beta 3 Receptor (Adrb3), ADRB3 (gene 155) (UniProt P13945); assay: NVS_GPCR_hAdrb3: NovaScreen (NVS) G Protein-Coupled Receptor Assay for human Adrenergic, Beta 3 Receptor (Adrb3) (AID 2283262)
Sequence of human Adrenergic, Beta 3 Receptor (Adrb3), ADRB3 (gene 155) (P13945 whole entry, looked up): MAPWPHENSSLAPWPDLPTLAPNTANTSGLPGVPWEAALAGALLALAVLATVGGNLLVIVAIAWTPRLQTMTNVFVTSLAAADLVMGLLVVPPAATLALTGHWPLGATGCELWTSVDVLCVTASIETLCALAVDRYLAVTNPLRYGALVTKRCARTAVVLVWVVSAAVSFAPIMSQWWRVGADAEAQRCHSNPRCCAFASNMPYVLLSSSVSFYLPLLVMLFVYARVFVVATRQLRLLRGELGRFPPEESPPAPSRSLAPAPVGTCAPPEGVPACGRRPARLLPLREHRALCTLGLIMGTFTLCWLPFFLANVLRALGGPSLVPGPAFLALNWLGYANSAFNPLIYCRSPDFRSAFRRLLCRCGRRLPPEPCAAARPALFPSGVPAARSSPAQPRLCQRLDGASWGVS
Method in brief: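 Membranes from SK-N-MC cells pretreated with isoproterenol and 8-bromo-cAMP were used in a radioligand competitive displacement binding assay. Binding was read by filter-based scintillation counting 1 hour after dosing. Primary screening was in duplicate at 25 uM, with concentration series in follow-up.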

Measured: AC50

CCCCCCCCCCCCc1cccc(S(=O)(=O)O)c1
active: [1] 9.54 µM | [2] 6.82 µM | [3] 13.6 µM | [4] 22.5 µM | [5] 25.4 µM | [6] 16.3 µM | [7] 28.4 µM

O=C(O)C1(c2ccc3c(c2)OC[C@H](Cc2ccc(-c4ccccc4)cc2)[C@H]3O)CCCC1
inactive: [8]
active: [1] 25 µM
